# Measured values from paper PMC7862700, “An all-to-all approach to the identification of sequence-specific readers for epigenetic DNA modifications on cytosine”.
# Experiments:
# Assay in all cases: DAPPL (digital affinity profiling via proximity ligation, sequencing); 10 mM Tris-HCl pH 7.5, 50 mM NaCl, 1 mM DTT, 4% glycerol, room temperature, 30 min; GST-TFs on glutathione beads, 16-mer random dsDNA library, 0.1% formaldehyde crosslink after washing; high values mean tight binding
# FLI1 = target: T1, FLI1 (Homo sapiens, UniProt Q01543 1-452); conditions: protein: recombinant; tags: N-terminal GST; dsDNA, one strand shown
# T1 sequence: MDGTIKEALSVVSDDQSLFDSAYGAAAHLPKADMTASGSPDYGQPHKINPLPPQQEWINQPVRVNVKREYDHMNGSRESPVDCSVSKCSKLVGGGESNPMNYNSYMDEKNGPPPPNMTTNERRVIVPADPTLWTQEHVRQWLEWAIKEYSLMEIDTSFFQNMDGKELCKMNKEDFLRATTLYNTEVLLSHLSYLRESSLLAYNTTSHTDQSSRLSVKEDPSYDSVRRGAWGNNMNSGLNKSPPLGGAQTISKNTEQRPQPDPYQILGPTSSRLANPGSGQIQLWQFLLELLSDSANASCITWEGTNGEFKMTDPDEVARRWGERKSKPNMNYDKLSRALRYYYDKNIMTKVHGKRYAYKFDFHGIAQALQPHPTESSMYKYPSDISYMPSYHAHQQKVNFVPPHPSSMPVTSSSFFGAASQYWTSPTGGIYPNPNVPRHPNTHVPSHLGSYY
# How it was run: (§1)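 Binding signal is defined as a hexamer's read frequency for one factor over its frequency for the tag-only sample. To obtain reads, GST-fused human transcription factors were expressed in yeast, captured on glutathione beads, barcoded with DNA and pooled with that sample. Pools met 200 nmole of a 16-mer random double-stranded DNA library in Tris/NaCl/DTT/glycerol buffer for 30 min at room temperature before washing, 0.1% formaldehyde crosslinking, proximity ligation (BsaI/T4 ligase, 1 h, 37 °C), PCR and Illumina NextSeq500 sequencing.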
# ELK1 = target: T2, ELK1 (Homo sapiens, UniProt P19419 1-428); conditions: protein: recombinant; tags: N-terminal GST; dsDNA, one strand shown
# T2 sequence: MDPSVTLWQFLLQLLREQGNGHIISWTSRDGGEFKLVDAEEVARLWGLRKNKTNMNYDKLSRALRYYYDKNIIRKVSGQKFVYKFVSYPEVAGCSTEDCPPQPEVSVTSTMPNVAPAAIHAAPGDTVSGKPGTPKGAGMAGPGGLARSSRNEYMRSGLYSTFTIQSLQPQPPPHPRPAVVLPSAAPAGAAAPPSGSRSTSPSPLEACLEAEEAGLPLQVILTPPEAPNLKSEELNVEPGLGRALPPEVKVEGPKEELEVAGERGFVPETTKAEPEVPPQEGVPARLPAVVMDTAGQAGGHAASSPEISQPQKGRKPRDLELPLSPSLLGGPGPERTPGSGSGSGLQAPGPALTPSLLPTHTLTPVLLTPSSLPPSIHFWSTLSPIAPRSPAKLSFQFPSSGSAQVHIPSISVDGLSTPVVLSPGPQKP
# How it was run: as §1
# GABPA = target: T3, GABPA (Homo sapiens, UniProt Q06546 1-454); conditions: protein: recombinant; tags: N-terminal GST; dsDNA, one strand shown
# T3 sequence: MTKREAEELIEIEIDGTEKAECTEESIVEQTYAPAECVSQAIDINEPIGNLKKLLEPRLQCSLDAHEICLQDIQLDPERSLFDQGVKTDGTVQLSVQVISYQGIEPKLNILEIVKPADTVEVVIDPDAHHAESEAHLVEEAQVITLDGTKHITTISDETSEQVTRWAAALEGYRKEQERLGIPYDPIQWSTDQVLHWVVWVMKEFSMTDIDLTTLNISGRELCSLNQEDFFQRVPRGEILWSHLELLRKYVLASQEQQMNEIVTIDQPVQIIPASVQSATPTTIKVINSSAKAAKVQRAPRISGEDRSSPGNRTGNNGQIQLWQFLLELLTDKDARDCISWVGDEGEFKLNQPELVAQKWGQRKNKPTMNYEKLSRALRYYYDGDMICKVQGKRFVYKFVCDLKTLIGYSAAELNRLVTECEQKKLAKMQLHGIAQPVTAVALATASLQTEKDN
# How it was run: as §1
# ERG = target: T4, ERG (Homo sapiens, UniProt P11308 1-479); conditions: protein: recombinant; tags: N-terminal GST; dsDNA, one strand shown
# T4 sequence: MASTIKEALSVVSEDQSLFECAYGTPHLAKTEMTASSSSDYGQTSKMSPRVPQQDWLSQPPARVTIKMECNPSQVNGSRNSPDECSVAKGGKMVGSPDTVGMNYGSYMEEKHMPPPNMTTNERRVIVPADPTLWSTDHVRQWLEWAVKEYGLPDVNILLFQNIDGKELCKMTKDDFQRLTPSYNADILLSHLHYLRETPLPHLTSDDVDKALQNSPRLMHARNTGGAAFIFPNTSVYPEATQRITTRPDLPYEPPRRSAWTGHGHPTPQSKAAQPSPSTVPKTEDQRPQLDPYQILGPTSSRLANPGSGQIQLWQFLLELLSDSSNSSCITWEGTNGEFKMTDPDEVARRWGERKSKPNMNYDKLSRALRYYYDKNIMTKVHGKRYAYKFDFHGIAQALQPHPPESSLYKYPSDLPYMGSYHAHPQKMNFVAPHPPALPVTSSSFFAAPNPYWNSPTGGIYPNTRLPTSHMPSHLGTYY
# How it was run: as §1
# ELF1 = ELF1 (Homo sapiens, UniProt P32519 1-619); conditions: protein: recombinant; tags: N-terminal GST; dsDNA, one strand shown
# How it was run: as §1
# EHF = target: T5, EHF (Homo sapiens, UniProt Q9NZC4 1-300); conditions: protein: recombinant; tags: N-terminal GST; dsDNA, one strand shown
# T5 sequence: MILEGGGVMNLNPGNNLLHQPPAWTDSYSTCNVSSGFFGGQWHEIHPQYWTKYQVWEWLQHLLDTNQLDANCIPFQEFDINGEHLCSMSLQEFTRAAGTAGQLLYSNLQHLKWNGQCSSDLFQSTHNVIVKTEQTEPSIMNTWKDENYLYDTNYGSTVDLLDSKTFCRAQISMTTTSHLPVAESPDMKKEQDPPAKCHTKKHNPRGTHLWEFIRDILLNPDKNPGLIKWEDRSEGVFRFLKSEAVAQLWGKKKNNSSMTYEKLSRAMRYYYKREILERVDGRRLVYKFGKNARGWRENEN
# How it was run: as §1
# SPI1 = SPI1 (Homo sapiens, UniProt P17947 1-270); conditions: protein: recombinant; tags: N-terminal GST; dsDNA, one strand shown
# How it was run: as §1
# SPIB = SPIB (Homo sapiens, UniProt Q01892 1-262); conditions: protein: recombinant; tags: N-terminal GST; dsDNA, one strand shown
# How it was run: as §1
# ELK3 = target: T6, ELK3 (Homo sapiens, UniProt P41970 1-407); conditions: protein: recombinant; tags: N-terminal GST; dsDNA, one strand shown
# T6 sequence: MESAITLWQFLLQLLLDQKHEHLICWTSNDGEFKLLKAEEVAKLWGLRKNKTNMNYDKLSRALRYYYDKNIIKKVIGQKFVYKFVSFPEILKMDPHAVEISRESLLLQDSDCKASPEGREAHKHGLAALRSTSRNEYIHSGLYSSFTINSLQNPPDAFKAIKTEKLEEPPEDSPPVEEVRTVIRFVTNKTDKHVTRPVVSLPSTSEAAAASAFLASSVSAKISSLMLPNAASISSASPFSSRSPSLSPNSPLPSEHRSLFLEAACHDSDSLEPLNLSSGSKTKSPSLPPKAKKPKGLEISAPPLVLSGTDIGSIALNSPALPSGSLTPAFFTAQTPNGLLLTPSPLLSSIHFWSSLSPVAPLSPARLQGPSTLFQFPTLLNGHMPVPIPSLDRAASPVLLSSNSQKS
# How it was run: as §1
# FEV = target: T7, FEV (Homo sapiens, UniProt Q99581 1-238); conditions: protein: recombinant; tags: N-terminal GST; dsDNA, one strand shown
# T7 sequence: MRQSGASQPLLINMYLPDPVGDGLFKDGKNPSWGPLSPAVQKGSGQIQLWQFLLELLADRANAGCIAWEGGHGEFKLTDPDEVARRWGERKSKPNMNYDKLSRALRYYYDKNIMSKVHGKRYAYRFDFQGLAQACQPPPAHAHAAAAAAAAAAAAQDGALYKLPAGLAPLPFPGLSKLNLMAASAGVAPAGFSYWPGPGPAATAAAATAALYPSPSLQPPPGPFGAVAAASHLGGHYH
# How it was run: as §1
# ETV5 = ETV5 (Homo sapiens, UniProt P41161 1-510); conditions: protein: recombinant; tags: N-terminal GST; dsDNA, one strand shown
# How it was run: as §1
# HSF1 = HSF1 (Homo sapiens, UniProt Q00613 1-529); conditions: protein: recombinant; tags: N-terminal GST; chain copies: 3; dsDNA, one strand shown
# How it was run: as §1
# SPIC = target: T8, SPIC (Homo sapiens, UniProt Q8N5J4 1-248); conditions: protein: recombinant; tags: N-terminal GST; dsDNA, one strand shown
# T8 sequence: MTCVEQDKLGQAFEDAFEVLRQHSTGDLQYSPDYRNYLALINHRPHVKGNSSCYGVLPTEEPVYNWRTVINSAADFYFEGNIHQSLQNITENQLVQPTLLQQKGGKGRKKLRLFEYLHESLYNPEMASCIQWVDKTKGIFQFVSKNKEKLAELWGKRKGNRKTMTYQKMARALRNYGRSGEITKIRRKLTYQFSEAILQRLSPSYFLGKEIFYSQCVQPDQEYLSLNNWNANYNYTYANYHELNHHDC
# How it was run: as §1
# ELF4 = ELF4 (Homo sapiens, UniProt Q99607 1-663); conditions: protein: recombinant; tags: N-terminal GST; dsDNA, one strand shown
# How it was run: as §1
# ELK4 = target: T9, ELK4 (Homo sapiens, UniProt P28324-2 1-405); conditions: protein: recombinant; tags: N-terminal GST; dsDNA, one strand shown
# T9 sequence: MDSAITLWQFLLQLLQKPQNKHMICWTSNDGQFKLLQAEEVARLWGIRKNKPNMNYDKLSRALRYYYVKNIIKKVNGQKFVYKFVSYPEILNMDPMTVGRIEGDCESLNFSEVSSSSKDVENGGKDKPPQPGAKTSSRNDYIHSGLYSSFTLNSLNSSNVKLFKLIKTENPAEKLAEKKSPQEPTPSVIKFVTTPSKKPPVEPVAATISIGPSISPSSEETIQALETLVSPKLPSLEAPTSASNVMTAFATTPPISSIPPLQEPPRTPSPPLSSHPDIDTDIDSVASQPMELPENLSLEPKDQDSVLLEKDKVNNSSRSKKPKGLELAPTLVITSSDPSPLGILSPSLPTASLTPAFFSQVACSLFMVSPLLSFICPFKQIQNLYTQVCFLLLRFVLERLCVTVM
# How it was run: as §1
# ETV2 = target: T10, ETV2 (Homo sapiens, UniProt O00321 1-342); conditions: protein: recombinant; tags: N-terminal GST; dsDNA, one strand shown
# T10 sequence: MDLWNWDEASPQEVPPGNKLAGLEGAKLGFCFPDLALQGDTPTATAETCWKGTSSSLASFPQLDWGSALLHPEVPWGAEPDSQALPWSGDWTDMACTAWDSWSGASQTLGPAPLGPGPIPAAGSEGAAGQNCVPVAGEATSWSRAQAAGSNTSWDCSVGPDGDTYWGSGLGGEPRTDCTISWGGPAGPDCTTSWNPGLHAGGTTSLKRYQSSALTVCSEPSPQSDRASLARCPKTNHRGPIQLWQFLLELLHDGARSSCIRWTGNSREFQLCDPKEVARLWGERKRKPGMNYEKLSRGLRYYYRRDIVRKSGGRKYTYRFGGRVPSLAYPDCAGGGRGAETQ
# How it was run: as §1
# ELF3 = target: T11, ELF3 (Homo sapiens, UniProt P78545 1-371); conditions: protein: recombinant; tags: N-terminal GST; dsDNA, one strand shown
# T11 sequence: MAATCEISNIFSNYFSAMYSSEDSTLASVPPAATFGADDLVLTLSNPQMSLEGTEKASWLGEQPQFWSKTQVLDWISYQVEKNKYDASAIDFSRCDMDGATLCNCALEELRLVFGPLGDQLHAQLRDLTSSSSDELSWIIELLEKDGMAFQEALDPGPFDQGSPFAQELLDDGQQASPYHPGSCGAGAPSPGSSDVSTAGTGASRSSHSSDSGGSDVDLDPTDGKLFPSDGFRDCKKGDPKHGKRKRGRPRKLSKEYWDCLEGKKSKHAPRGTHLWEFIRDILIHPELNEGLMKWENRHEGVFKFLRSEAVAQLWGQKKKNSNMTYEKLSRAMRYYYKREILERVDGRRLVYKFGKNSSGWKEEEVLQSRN
# How it was run: as §1
# CRX = CRX (Homo sapiens, UniProt O43186 1-299); conditions: protein: recombinant; tags: N-terminal GST; dsDNA, one strand shown
# How it was run: as §1
# ETV1 = ETV1 (Homo sapiens, UniProt P50549 1-477); conditions: protein: recombinant; tags: N-terminal GST; dsDNA, one strand shown
# How it was run: as §1
# ETV1, sequence (P50549 whole entry): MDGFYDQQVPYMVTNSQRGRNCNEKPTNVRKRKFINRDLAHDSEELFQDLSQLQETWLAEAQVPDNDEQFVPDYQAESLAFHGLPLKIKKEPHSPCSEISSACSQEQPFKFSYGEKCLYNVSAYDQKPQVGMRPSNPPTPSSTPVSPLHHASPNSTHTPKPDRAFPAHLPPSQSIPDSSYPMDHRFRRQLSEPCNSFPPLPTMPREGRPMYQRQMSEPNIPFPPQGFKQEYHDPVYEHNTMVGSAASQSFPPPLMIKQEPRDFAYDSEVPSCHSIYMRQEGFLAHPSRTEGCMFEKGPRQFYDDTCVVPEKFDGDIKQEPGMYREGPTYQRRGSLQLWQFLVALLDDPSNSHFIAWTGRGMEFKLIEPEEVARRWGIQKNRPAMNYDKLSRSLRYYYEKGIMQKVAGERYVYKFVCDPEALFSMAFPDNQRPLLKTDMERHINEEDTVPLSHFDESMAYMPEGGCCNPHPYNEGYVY
# CRX, sequence (O43186 whole entry): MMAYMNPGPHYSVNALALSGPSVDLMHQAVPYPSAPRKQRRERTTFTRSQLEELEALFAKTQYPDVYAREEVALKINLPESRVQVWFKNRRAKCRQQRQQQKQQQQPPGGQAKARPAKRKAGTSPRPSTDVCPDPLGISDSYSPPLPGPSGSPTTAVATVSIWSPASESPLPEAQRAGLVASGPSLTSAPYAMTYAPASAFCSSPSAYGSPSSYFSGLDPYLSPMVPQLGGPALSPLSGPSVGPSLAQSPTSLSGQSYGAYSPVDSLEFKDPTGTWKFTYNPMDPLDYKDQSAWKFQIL
# ELF4, sequence (Q99607 whole entry): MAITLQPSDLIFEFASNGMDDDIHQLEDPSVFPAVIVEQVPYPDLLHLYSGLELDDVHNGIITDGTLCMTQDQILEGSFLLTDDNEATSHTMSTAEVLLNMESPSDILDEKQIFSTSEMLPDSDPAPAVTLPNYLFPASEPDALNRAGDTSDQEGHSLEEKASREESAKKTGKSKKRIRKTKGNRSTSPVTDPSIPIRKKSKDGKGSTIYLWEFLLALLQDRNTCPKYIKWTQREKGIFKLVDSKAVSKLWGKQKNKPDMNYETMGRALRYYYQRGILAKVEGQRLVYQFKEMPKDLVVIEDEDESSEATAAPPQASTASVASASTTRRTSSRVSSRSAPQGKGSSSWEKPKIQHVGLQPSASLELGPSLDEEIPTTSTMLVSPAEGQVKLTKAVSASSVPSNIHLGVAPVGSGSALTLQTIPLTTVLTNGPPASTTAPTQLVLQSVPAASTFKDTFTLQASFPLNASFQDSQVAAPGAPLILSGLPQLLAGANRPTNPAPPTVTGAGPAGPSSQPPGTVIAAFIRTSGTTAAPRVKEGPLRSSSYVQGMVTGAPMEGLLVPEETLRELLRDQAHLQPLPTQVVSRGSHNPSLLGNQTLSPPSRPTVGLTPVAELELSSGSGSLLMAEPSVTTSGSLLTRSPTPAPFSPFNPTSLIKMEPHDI
# SPIB, sequence (Q01892 whole entry): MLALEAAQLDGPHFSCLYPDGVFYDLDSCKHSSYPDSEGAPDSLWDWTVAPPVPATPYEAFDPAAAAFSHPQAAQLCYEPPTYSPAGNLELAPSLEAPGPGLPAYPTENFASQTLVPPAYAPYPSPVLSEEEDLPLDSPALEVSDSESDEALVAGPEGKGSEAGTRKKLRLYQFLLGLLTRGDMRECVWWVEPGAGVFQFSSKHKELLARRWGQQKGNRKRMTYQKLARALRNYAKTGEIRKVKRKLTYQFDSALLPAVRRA
# ETV5, sequence (P41161 whole entry): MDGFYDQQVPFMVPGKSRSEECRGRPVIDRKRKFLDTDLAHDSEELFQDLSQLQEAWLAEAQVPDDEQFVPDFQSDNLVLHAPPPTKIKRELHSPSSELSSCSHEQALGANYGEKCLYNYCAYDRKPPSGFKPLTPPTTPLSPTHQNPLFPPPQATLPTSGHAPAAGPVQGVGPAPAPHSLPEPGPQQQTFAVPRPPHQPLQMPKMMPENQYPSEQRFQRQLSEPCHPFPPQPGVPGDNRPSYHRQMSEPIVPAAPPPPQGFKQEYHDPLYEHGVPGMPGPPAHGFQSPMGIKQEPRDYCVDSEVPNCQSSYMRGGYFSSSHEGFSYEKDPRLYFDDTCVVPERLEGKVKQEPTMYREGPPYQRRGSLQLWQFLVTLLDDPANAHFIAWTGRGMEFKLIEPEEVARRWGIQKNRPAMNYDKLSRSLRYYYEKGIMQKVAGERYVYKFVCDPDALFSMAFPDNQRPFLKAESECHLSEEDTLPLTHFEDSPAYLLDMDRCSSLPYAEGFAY
# HSF1, sequence (Q00613 whole entry): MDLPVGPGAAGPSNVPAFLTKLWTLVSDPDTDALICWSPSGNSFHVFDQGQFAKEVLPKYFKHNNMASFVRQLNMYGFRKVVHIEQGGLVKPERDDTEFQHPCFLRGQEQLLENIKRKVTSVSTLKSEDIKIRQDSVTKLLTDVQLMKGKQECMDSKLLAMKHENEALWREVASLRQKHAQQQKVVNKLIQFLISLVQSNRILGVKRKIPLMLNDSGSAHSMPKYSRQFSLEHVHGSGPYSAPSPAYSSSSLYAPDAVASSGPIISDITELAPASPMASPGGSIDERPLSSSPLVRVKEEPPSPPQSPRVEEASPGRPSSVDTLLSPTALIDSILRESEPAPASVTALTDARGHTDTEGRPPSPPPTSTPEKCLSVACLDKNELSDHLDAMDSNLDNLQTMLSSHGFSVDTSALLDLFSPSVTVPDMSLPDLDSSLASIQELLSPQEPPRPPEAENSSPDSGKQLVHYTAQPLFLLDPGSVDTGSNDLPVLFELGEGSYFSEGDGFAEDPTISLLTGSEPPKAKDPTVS
# ELF1, sequence (P32519 whole entry): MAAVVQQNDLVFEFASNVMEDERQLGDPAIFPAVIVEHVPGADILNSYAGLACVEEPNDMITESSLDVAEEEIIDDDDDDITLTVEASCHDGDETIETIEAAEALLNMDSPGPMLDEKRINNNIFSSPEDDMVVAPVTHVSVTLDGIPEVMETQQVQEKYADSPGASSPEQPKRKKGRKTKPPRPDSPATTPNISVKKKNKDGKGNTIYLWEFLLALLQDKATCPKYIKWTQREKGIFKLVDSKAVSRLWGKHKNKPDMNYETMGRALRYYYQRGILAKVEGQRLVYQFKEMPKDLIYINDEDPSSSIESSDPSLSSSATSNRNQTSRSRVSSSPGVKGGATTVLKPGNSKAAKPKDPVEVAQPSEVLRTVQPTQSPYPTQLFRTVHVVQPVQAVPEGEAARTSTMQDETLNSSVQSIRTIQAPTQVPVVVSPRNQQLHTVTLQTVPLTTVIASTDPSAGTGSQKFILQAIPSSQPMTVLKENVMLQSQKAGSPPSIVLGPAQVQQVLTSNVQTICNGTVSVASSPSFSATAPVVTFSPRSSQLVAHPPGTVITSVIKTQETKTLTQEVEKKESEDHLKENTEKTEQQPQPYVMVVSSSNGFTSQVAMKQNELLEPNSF
sequence,measurement,setting,value
AAACAA,binding signal,FLI1,"1.24 fold enrichment (6-mer frequency, TF over GST control)"
same,binding signal,ELK1,"1.33 fold enrichment (6-mer frequency, TF over GST control)"
same,binding signal,GABPA,"1.2 fold enrichment (6-mer frequency, TF over GST control)"
same,binding signal,ERG,"1.38 fold enrichment (6-mer frequency, TF over GST control)"
same,binding signal,ELF1,"1.28 fold enrichment (6-mer frequency, TF over GST control)"
same,binding signal,EHF,"1.26 fold enrichment (6-mer frequency, TF over GST control)"
same,binding signal,SPI1,"1.32 fold enrichment (6-mer frequency, TF over GST control)"
same,binding signal,SPIB,"1.21 fold enrichment (6-mer frequency, TF over GST control)"
same,binding signal,ELK3,"1.36 fold enrichment (6-mer frequency, TF over GST control)"
same,binding signal,FEV,"1.28 fold enrichment (6-mer frequency, TF over GST control)"
same,binding signal,ETV5,"1.28 fold enrichment (6-mer frequency, TF over GST control)"
same,binding signal,HSF1,"1.23 fold enrichment (6-mer frequency, TF over GST control)"
same,binding signal,SPIC,"1.33 fold enrichment (6-mer frequency, TF over GST control)"
same,binding signal,ELF4,"1.31 fold enrichment (6-mer frequency, TF over GST control)"
same,binding signal,ELK4,"1.28 fold enrichment (6-mer frequency, TF over GST control)"
same,binding signal,ETV2,"1.31 fold enrichment (6-mer frequency, TF over GST control)"
same,binding signal,ELF3,"1.49 fold enrichment (6-mer frequency, TF over GST control)"
same,binding signal,CRX,"1.06 fold enrichment (6-mer frequency, TF over GST control)"
same,binding signal,ETV1,"1.32 fold enrichment (6-mer frequency, TF over GST control)"
